In all, about 1,200 compounds went through this assay and about 600 (50%) were called active. Rule as the data show it: active = inhibition above about 42%; inactive = the rest. So high a share suggests a set chosen from earlier hits. Some of the results follow. Potency and affinity values are given separately.
target: SUMO-conjugating enzyme UBC9 (Homo sapiens) (UniProt P63279); test: SUMOylation inhibitor hit validation, confirmation, SUMOylation inhibitor project, biochemical, AlphaScreen (AID 2018); settings: AlphaScreen in vitro SUMOylation assay; at 35 µM; hits give high values
Sequence (P63279 whole entry, looked up): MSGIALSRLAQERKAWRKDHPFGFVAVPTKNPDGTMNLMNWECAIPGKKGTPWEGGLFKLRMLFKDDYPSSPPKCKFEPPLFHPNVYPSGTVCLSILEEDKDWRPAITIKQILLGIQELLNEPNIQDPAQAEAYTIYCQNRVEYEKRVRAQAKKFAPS

| Structure (SMILES) | inhibition |
| --- | --- |
| O=C(Cc1cccc2ccccc12)NN1C(=O)/C(=C\c2cccnc2)SC1=S | 29.3% (inactive) |
| COCCNC(=O)Nc1ccc2nc(-c3ccco3)c(-c3ccco3)nc2c1 | 102% (active) |
| COC1=C(Nc2ccc(O)cc2)C(=O)c2ccccc2C1=O | 74.4% (active) |
| Cc1ccc(C)c(S(=O)(=O)Nc2cc(SCC(=O)O)c(O)c3ccccc23)c1 | 51.2% (active) |
| COc1ccc2oc(=O)c(C(=O)NCc3ccco3)cc2c1 | -14.1% (inactive) |
| CCOC(=O)NC(=O)COC(=O)c1ccc(O)cc1 | 24.8% (inactive) |
| COC(=O)c1c(C)oc(C)c1S(=O)(=O)NC(C)(C)C | 15% (inactive) |
| CCOc1ccc(C=Nc2cccc3ncccc23)cc1 | 23.5% (inactive) |
| COc1ccc2c(c1)c(=O)oc1c(C)c(OCc3ccc(C(=O)O)cc3)ccc12 | 65.5% (active) |
| Nc1ccc(N(CCO)CCO)cc1 | 38.6% (inactive) |
| O=C(CNc1cccc2ccccc12)N/N=C/c1ccccn1 | -1.7% (inactive) |
| O=C(Nc1cccc(N=Cc2cc(Br)cc(Br)c2O)c1)c1ccco1 | 24.9% (inactive) |
| O=C(Cc1cccs1)N/N=C/C=C\c1ccco1 | 26% (inactive) |
| O=c1c(-c2c(O)cc(O)c3c(=O)cc(-c4ccc(O)cc4)oc23)c(-c2ccc(O)cc2)oc2cc(O)cc(O)c12 | 99.8% (active) |
| O=C(Nc1ccc(N2CCOCC2)c2nonc12)C1CCCC1 | 24% (inactive) |
| COc1ccc(NCc2ccc([N+](=O)[O-])s2)c(OC)c1 | 87% (active) |
| CCc1ccc2c(c1)C(NC(C)=O)C(=O)N2CCN1CCOCC1 (stereo not drawn) | 96.7% (active) |
| Cc1ccc(C)c(S(=O)(=O)c2c(N)n(/N=C/c3ccco3)c3nc4ccccc4nc23)c1 | 23% (inactive) |
| Oc1ccc2ccccc2c1C=NCc1ccccc1 | 38.6% (inactive) |
| Cc1nnc(Sc2cc(NCCO)c([N+](=O)[O-])c3nonc23)s1 | 24.5% (inactive) |
| CC(C)(C)c1cc(=O)n(-c2ccccc2)[nH]1 | 22.8% (inactive) |
| Cn1c(=O)n(C)c2cc(S(=O)(=O)NCCO)ccc21 | 13.1% (inactive) |
| CCN(CC)S(=O)(=O)c1ccc(C)c(NC(=O)CSc2ncc(C(F)(F)F)cc2Cl)c1 | 11.7% (inactive) |
| COc1cc2c(cc1OC)C(C)=NC1(CCCCC1)C2 | -0.1% (inactive) |
| C=CCOc1c(Cl)cc(CNc2ccc3[nH]c(=O)[nH]c3c2)cc1OC | 41.5% (inactive) |

| Structure (SMILES) | inhibition |
| --- | --- |
| Nc1cccc2cnccc12 | 45.1% (active) |
| O=C(NC(=S)Nc1cccc2c(O)cccc12)c1ccco1 | 41.6% (inactive) |
| O=[N+]([O-])c1ccc(C2Nc3cccc4cccc(c34)N2)cc1 | 49.3% (active) |
| Oc1ccc(NC(=S)Nc2ccc(O)cc2)cc1 | 19.5% (inactive) |
| CCc1ccccc1NC(=O)Nc1cccn(Cc2ccccc2F)c1=O | 2.6% (inactive) |
| O=C1NC(=O)c2cc(NC(=O)C3CCCCC3)ccc21 | 8.7% (inactive) |
| O=C1CC(c2ccco2)CC(O)=C1C=NCC1NCCc2ccccc21 (stereo not drawn) | 18.6% (inactive) |
| COc1ccc(C(=O)Nc2nc3c(s2)Cc2cc(OC)ccc2-3)cc1 | 59.7% (active) |
| CCOC(=O)C1=C(N)n2c(s/c(=C/c3ccco3)c2=O)=C(C(=O)OC)C1c1ccco1 (stereo not drawn) | 34% (inactive) |
| COc1ccccc1/C=C/CN1CCN(c2ccccc2)CC1 | 29.6% (inactive) |
| COc1ccccc1CCNC(=O)CSc1ccc(-c2ccco2)nn1 | 19% (inactive) |
| O=c1c2cc(N3CCOCC3)ccc2[nH]c(=S)n1CC1CCCO1 (stereo not drawn) | -2.6% (inactive) |
| S=C(Nc1ccc2nsnc2c1)NC1CCCCC1 | 95.3% (active) |
| CC1N(C)c2cccc3cccc(c23)N1C | 49.8% (active) |
| COc1ccc(S(=O)(=O)C(C#N)c2nc3ccccc3nc2N2CCCCC2)cc1 (stereo not drawn) | 42.8% (active) |
| CC(=O)Oc1c(/C=C(\C#N)C(N)=O)[nH]c2ccccc12 | 21.9% (inactive) |
| COCCNC(=S)Nc1ccc2nsnc2c1 | 6.6% (inactive) |
| CCCCN(C)S(=O)(=O)c1cc(Br)cc2c1N(C(=O)C1CC1)CC2 | -3.7% (inactive) |
| Cc1[nH][nH]c(=O)c1C(c1ccc(-c2cccc(Cl)c2)o1)c1c(C)[nH][nH]c1=O | 101% (active) |
| CC(C)(C)c1cnnn1-c1cccc([N+](=O)[O-])c1 | 5.8% (inactive) |
| O=C(O)c1cc2cccc(S(=O)(=O)N3CCOCC3)c2cc1O | -21.6% (inactive) |
| COc1cc2cc(NC(C)=O)cc(NCc3ccccc3)c2cc1OC | 50.6% (active) |
| O=C(/C=C/c1ccco1)Nc1cccc2cccnc12 | 6.6% (inactive) |
| Nc1ccc(N2CCN(CCCCN3C(=O)C4CCCN4C3=O)CC2)cc1 (stereo not drawn) | 29.6% (inactive) |
| Cc1ccc(-n2c(SCC(=O)N/N=C/c3ccccc3C(=O)O)nnc2-c2ccc(Cl)cc2)cc1 | 3.5% (inactive) |

| Structure (SMILES) | inhibition |
| --- | --- |
| Cc1cc(NCCO)c2cc(O)ccc2n1 | 3% (inactive) |
| Cc1ccc(-n2cccn2)c([C@@H]2C[C@H]3CN(C)C(=O)[C@]34CCCN24)c1 | 8.1% (inactive) |
| CCOc1cc(NC(=S)NCc2ccco2)c(OCC)cc1NC(=O)CC | -0.7% (inactive) |
| COCCN(CCOC)c1nc(N)c2c(N)nc3c(c2c1C#N)CC(=O)N3Cc1ccc(Cl)cc1 | 11.2% (inactive) |
| Oc1ccccc1N=Cc1c(O)ccc2ccccc12 | 56.9% (active) |
| CCOc1cccc(CNc2ccc(O)cc2)c1OCc1ccc(Cl)cc1Cl | 81% (active) |
| CC(C)c1ccc(NC(=S)Nc2cccc3ccccc23)cc1 | 24.3% (inactive) |
| Cc1ccc(C)c(S(=O)(=O)C(C#N)c2nc3ccccc3nc2N2CC(C)OC(C)C2)c1 (stereo not drawn) | 4.8% (inactive) |
| O=C(NCCc1csc(-c2ccccc2)n1)c1c(F)cccc1Cl | -8.6% (inactive) |
| O=C(NCCc1ccccc1)c1ccc2nc(-c3ccco3)c(-c3ccco3)nc2c1 | 70.9% (active) |
| O=C(NCc1ccccc1)Nc1cccn(Cc2ccccc2Cl)c1=O | 20.8% (inactive) |
| CCN(c1ccccc1)S(=O)(=O)c1ccc(Cl)c(NC(=O)COC(=O)c2cc(O)c3ccccc3c2O)c1 | 73% (active) |
| Cc1ccc(-n2nc(C)c3c2OC(N)=C(C#N)C3c2ccoc2)cc1 (stereo not drawn) | 69% (active) |
| CC(=O)N1C(=S)NC(=O)/C1=C1/C(=O)N(CC(=O)Nc2cccc(C)c2)c2ccccc21 | 12.6% (inactive) |
| C#CCOc1ccc(/C=C2/C(=O)N(c3cccc(C(=O)O)c3)N=C2C)cc1OC | 55.9% (active) |
| O=c1cc2c(=O)oc3cc(O)c(O)oc3c2c(O)c1O | 89.8% (active) |
| NC(N)=N/N=C/c1cc([N+](=O)[O-])ccc1O | -9.1% (inactive) |
| Cc1cccn2c(=O)c3cc(S(=O)(=O)c4ccccc4)c(=N)n(Cc4ccco4)c3nc12 | 27.5% (inactive) |
| O=c1[nH]c(N2CCN(c3ccccc3)CC2)nc2c1CCC2 | 8.8% (inactive) |
| C=CCn1c(SCC(=O)N2N=C(c3ccco3)CC2c2ccco2)nnc1-c1ccncc1 (stereo not drawn) | 3.2% (inactive) |
| CC(=O)NC(=S)Nc1ccc(NC(=S)NC(=O)/C=C/c2ccco2)cc1 | 7.8% (inactive) |
| COc1ccc(NC(=S)Nc2ccc3nccnc3c2)cc1 | 8.4% (inactive) |
| O=C(NCc1ccccc1)Nc1cccn(Cc2ccccc2F)c1=O | -5% (inactive) |
| O=c1[nH]cc(I)cc1I | 8.4% (inactive) |
| CCOC(=O)N1CCN(C(=O)c2cccn3c(=O)c4cc(Br)ccc4nc23)CC1 | 4.2% (inactive) |

| Structure (SMILES) | inhibition |
| --- | --- |
| O=C1C=C(O)c2cccc(O)c2C1=O | 39.2% (inactive) |
| CC1OC(Nc2cccc3ccccc23)C(O)C(O)C1O (stereo not drawn) | 38.7% (inactive) |
| COc1ccc(OC)c(-n2c(-c3cc(-c4ccco4)[nH]n3)n[nH]c2=S)c1 | 48.4% (active) |
| CN(C)CCCn1c(N)c(C#N)c2nc3ccccc3nc21 | 38.6% (inactive) |
| CC(=O)C1C(=O)C=C(c2ccco2)CC1c1ccccc1 (stereo not drawn) | -5.3% (inactive) |
| CN(NC(=O)c1ccc(Cl)cc1)c1ncc(C(F)(F)F)cc1Cl | 2.5% (inactive) |
| COc1ccc(O)c(C(c2c(C)[nH][nH]c2=O)c2c(C)[nH][nH]c2=O)c1 | 17.7% (inactive) |
| Cc1[nH][nH]c(=O)c1C(c1c(C)[nH][nH]c1=O)c1cn(Cc2ccc(F)cc2)c2ccccc12 | 50.9% (active) |
| NNC(=O)c1oc2nc(-c3cccs3)cc(-c3ccco3)c2c1N | 43.3% (active) |
| CCOc1ccccc1Oc1c(C)oc2c(CN3CCN(C)CC3)c(O)ccc2c1=O | -5.4% (inactive) |
| O=[N+]([O-])c1ccc(-c2ccc(C=Nc3cccc4ccccc34)o2)cc1 | 58.3% (active) |
| O=c1oc2cc(O)ccc2cc1-c1ccc(F)cc1 | 15.5% (inactive) |
| CSCC[C@H](NC(=O)Cc1c(C)c2c(cc(C)c3c(C)c(C)oc32)oc1=O)C(=O)O | 19.6% (inactive) |
| CCc1nc2sc(C(C)=O)c(N)c2c2c1CCCC2 | -13% (inactive) |
| Oc1ccc2ccccc2c1C=NCc1cn2ccsc2n1 | 42.5% (active) |
| CC1=NN(c2ccc(F)cc2)C(=O)C1C(c1cccc(O)c1)c1c(C)[nH]n(-c2ccc(F)cc2)c1=O (stereo not drawn) | 89.4% (active) |
| CCc1cccc(NC(=S)Nc2cccc3ccccc23)c1 | 15% (inactive) |
| O=C1C2C3C=CC(C4CC34)C2C(=O)N1CCc1ccccc1 (stereo not drawn) | -31.9% (inactive) |
| COc1cccc(C(=O)Nc2cccc(C(=O)NC3=NN(c4c(Cl)cc(Cl)cc4Cl)C(=O)C3)c2)c1 | 101% (active) |
| CN(CCC#N)C(=O)COC(=O)c1c2c(nc3ccccc13)/C(=C/c1ccco1)CC2 | 43.2% (active) |
| Cc1ccc(NC(=O)CSc2nnc(-c3ccco3)c(-c3ccco3)n2)cc1 | 97.9% (active) |
| Cc1ncc(CO)c(/C=N/NC(=O)c2cc(O)c(O)c(O)c2)c1O | 99.6% (active) |
| Cc1cc2oc(C(=O)Nc3ccc(S(=O)(=O)Nc4nccs4)cc3)cc(=O)c2cc1Cl | 75% (active) |
